Assay results: PubChem BioAssay (Tox21)
Inconclusive results are not listed. The source made the active and inactive calls. The call rests on the fitted dose curve; in most records, active means well fitted cell-killing curve with a large enough effect in the repeat runs; inconclusive means weak or mixed curves; inactive means flat fitted curve, though single readings scatter.

assay: qHTS assay to identify small molecule antagonists of the estrogen related receptor (ERR) signaling pathway - cell viability counter screen (AID 1224818); settings: ERR reporter cell line viability counter screen; series mostly up to 46.1 µM; viability change, negative = cytotoxic: at the top concentration
How it was run: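 Viability of ERR cells, CellTiter-Fluor fluorescence; 17.5 h compound exposure at 37 C, DMSO vehicle; 30 min reagent incubation at 37 C/5% CO2.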
On the % scale 0 is the no-effect control and ±100 the full control effect.

With `Nc1ncnc2c1ncn2C1CCCO1` (stereo not given) as the molecule, how does the “viability change, negative = cytotoxic” value read?
Its value is 5.5% (inactive).

For `CC(C)Cc1ccc([C@H](C)C(=O)O)cc1`, which “viability change, negative = cytotoxic” value is on record?
The value was 13.6% (inactive).

Which Potency does the source give for `CC(C)(C)c1onc(OCP(=O)(O)O)c1CC(N)C(=O)O` (stereo not given) here?
The Potency was “inactive”.

For `CNCCNS(=O)(=O)c1cccc2cnccc12`, which “viability change, negative = cytotoxic” value is on record?
The value was -3.69% (inactive).

With `CC[N+](CC)(CC)CC(=O)Nc1c(C)cccc1C` as the molecule, how does the “viability change, negative = cytotoxic” value read?
Its value is -4.38% (inactive).

With `CCOC(=O)C12CC1/C(=N/O)c1ccccc1O2` (stereo not given) as the molecule, how does the “viability change, negative = cytotoxic” value read?
Its value is -0.972% (inactive).

With `O=[N+]([O-])c1cccc2cn[nH]c12` as the molecule, how does the “viability change, negative = cytotoxic” value read?
The value was -4.55% (inactive).

With `NC(N)=[N+]1CCc2ccccc2C1` as the molecule, how does the “viability change, negative = cytotoxic” value read?
The value was 13.4% (inactive).

For `NCCCCN=C(N)N`, which “viability change, negative = cytotoxic” value is on record?
The value was 5.31% (inactive).

Which “viability change, negative = cytotoxic” value does the source give for `NC(N)=NC(N)=Nc1cccc(Cl)c1` here?
The value was -0.406% (inactive).

For `CS(=O)(=O)c1cccc(CNc2nc(Nc3ccc4c(c3)CCC(=O)N4)ncc2C(F)(F)F)c1`, which “viability change, negative = cytotoxic” value is on record?
Its value is -20.9% (inactive).

With `CC(=O)NC[C@H]1CN(c2ccc(N3CCOCC3)c(F)c2)C(=O)O1` as the molecule, how does the “viability change, negative = cytotoxic” value read?
The value was 13.7% (inactive).

For `CCNc1nc2c(ncn2[C@H]2C[C@H](O)[C@@H](CO)O2)c(=O)[nH]1`, which “viability change, negative = cytotoxic” value is on record?
The value was -2.72% (inactive).

Which “viability change, negative = cytotoxic” value does the source give for `O=C(O)CCC(=O)N1CCCC1C(=O)O` (stereo not given) here?
The value was 2.64% (inactive).

With `O=C(O)c1cc(=O)cc(C(=O)O)[nH]1` as the molecule, how does the “viability change, negative = cytotoxic” value read?
The value was 9.64% (inactive).

For `Nc1ncnc2c1ncn2[C@@H]1O[C@H](COP(=O)(O)OP(=O)(O)OP(=O)(O)OP(=O)(O)OC[C@@H]2O[C@H](n3cnc4c(N)ncnc43)[C@@H](O)C2O)C(O)[C@H]1O` (stereo not given in full), which “viability change, negative = cytotoxic” value is on record?
The value was 8.66% (inactive).

Which “viability change, negative = cytotoxic” value does the source give for `COc1ccc(-c2cc3ncc(C)n3c(Nc3ncccc3C(N)=O)n2)cc1OC` here?
The value was -21.8% (inactive).

With `CC(C)(Sc1ccc(CCN(CCCCC2CCCCC2)C(=O)NC2CCCCC2)cc1)C(=O)O` as the molecule, how does the “viability change, negative = cytotoxic” value read?
Its value is -5.04% (inactive).

Which “viability change, negative = cytotoxic” value does the source give for `N[C@@H](Cc1ccc(O)c(O)c1)C(=O)O` here?
Its value is 9.7% (inactive).

For `Brc1ccc([C@H]2CN3CCSC3=N2)cc1`, which “viability change, negative = cytotoxic” value is on record?
The value was 16.9% (inactive).
